Assay in all cases: DAPPL (digital affinity profiling via proximity ligation, sequencing); 10 mM Tris-HCl pH 7.5, 50 mM NaCl, 1 mM DTT, 4% glycerol, room temperature, 30 min; GST-TFs on glutathione beads, 16-mer random dsDNA library, 0.1% formaldehyde crosslink after washing; high values mean tight binding
The target in experiment [1] is T1, FEV (Homo sapiens, UniProt Q99581 1-238).
T1 sequence: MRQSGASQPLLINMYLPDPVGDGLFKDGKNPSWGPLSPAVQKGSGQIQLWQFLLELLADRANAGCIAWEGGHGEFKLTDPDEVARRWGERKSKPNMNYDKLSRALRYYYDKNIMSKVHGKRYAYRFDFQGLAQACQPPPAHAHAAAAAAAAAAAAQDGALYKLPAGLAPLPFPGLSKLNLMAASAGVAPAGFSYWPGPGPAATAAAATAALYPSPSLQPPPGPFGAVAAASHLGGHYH
The following applies: protein: recombinant; tags: N-terminal GST; dsDNA, one strand shown. The method in brief: (§1)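 In yeast, human transcription factors were expressed with a GST fusion, then pulled down on glutathione beads and given DNA barcodes. Pooled with a tag-only sample, they were exposed to 200 nmole of a 16-mer random double-stranded DNA library (Tris/NaCl/DTT/glycerol buffer, room temperature, 30 min), washed, crosslinked with 0.1% formaldehyde, proximity-ligated using BsaI/T4 ligase for 1 h at 37 °C, PCR-amplified and read on an Illumina NextSeq500. Each hexamer's frequency of reads for a factor, divided by the matching frequency for the tag-only sample, gives the binding signal.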

Experiment [2] addresses ETV5 (Homo sapiens, UniProt P41161 1-510). To be noted: protein: recombinant; tags: N-terminal GST; dsDNA, one strand shown. The method in brief: as §1
Experiment [3] concerns the target HSF1 (Homo sapiens, UniProt Q00613 1-529). To be noted: protein: recombinant; tags: N-terminal GST; chain copies: 3; dsDNA, one strand shown. Put shortly:
as §1

Experiment [4] concerns the target T2, SPIC (Homo sapiens, UniProt Q8N5J4 1-248).
T2 sequence: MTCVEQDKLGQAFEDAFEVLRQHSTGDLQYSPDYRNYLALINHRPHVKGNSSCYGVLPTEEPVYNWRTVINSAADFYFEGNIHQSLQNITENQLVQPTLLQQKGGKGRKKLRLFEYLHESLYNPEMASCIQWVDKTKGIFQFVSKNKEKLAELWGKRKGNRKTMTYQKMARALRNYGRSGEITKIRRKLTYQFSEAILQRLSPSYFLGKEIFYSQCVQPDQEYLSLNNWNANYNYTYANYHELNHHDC
To be noted: protein: recombinant; tags: N-terminal GST; dsDNA, one strand shown. The method in brief:
as §1

For experiment [5], the target named is ELF4 (Homo sapiens, UniProt Q99607 1-663). To be noted: protein: recombinant; tags: N-terminal GST; dsDNA, one strand shown. Put shortly:
as §1

Experiment [6] concerns the target T3, ELK4 (Homo sapiens, UniProt P28324-2 1-405).
T3 sequence: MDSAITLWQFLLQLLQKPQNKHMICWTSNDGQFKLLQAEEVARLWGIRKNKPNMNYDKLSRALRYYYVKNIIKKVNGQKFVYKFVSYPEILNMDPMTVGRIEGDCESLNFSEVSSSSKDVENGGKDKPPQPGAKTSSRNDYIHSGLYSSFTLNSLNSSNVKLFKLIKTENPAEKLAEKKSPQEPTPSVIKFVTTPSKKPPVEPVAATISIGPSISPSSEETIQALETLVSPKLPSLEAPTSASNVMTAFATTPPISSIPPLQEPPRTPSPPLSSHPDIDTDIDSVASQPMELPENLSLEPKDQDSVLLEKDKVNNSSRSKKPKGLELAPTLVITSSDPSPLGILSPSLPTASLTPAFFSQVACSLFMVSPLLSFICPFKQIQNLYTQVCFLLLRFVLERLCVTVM
To be noted: protein: recombinant; tags: N-terminal GST; dsDNA, one strand shown. The method in brief:
as §1

Experiment [7] deals with T4, ETV2 (Homo sapiens, UniProt O00321 1-342).
T4 sequence: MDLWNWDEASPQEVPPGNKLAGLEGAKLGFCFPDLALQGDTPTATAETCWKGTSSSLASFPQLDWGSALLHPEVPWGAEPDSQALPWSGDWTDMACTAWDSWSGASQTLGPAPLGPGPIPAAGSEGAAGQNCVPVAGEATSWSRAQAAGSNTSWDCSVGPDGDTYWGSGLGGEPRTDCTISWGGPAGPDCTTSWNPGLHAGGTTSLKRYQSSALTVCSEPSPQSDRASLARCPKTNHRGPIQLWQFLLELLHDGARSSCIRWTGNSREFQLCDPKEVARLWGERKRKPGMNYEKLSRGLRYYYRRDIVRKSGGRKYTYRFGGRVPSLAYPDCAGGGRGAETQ
The following applies: protein: recombinant; tags: N-terminal GST; dsDNA, one strand shown. Put shortly:
as §1

Experiment [8] deals with T5, ELF3 (Homo sapiens, UniProt P78545 1-371).
T5 sequence: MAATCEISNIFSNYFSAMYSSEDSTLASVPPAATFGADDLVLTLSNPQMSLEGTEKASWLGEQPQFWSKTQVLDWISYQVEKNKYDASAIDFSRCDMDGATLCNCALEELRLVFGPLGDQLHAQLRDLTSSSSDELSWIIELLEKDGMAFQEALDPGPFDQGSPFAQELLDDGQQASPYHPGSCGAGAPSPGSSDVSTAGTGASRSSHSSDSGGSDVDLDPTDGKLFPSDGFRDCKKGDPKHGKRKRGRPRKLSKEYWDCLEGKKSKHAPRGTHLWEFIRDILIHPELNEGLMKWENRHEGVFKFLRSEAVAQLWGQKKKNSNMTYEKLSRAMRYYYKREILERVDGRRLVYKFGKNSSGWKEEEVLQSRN
The following applies: protein: recombinant; tags: N-terminal GST; dsDNA, one strand shown. Put shortly: as §1

Experiment [9] has as its target CRX (Homo sapiens, UniProt O43186 1-299). The following applies: protein: recombinant; tags: N-terminal GST; dsDNA, one strand shown. Put shortly: as §1
Experiment [10] has as its target ETV1 (Homo sapiens, UniProt P50549 1-477). The following applies: protein: recombinant; tags: N-terminal GST; dsDNA, one strand shown. Put shortly:
as §1

The target in experiment [11] is T6, ERF (Homo sapiens, UniProt P50548 1-548).
T6 sequence: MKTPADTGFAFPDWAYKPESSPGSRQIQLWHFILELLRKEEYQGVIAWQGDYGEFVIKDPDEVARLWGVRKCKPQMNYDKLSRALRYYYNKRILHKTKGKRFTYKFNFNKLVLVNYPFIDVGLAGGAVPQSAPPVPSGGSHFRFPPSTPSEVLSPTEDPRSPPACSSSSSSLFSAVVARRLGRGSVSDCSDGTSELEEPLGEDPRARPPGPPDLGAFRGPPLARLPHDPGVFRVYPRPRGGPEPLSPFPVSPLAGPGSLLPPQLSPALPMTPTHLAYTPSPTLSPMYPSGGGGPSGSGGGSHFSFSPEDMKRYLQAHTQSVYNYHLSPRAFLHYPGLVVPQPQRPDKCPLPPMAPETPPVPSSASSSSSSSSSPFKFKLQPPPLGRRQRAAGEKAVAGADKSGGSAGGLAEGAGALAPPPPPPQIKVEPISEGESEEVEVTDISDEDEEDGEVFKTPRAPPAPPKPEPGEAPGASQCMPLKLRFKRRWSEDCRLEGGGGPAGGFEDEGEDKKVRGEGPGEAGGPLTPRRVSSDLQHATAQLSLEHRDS
The following applies: protein: recombinant; tags: N-terminal GST; dsDNA, one strand shown. The method in brief:
as §1

Experiment [12] deals with T7, ETV3L (Homo sapiens, UniProt Q6ZN32 1-361).
T7 sequence: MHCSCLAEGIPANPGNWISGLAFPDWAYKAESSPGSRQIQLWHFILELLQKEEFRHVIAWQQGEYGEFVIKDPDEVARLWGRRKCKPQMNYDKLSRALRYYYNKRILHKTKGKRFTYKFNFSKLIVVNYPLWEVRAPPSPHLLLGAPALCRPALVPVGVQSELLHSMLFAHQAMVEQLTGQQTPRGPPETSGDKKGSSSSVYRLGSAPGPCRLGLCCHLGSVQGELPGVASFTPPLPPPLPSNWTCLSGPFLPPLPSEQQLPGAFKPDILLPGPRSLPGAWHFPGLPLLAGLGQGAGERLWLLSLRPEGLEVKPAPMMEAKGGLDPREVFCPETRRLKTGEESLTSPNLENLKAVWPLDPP
The following applies: protein: recombinant; tags: N-terminal GST; dsDNA, one strand shown. Put shortly: as §1

Experiment [13] has as its target T8, ETS2 (Homo sapiens, UniProt P15036 1-469).
T8 sequence: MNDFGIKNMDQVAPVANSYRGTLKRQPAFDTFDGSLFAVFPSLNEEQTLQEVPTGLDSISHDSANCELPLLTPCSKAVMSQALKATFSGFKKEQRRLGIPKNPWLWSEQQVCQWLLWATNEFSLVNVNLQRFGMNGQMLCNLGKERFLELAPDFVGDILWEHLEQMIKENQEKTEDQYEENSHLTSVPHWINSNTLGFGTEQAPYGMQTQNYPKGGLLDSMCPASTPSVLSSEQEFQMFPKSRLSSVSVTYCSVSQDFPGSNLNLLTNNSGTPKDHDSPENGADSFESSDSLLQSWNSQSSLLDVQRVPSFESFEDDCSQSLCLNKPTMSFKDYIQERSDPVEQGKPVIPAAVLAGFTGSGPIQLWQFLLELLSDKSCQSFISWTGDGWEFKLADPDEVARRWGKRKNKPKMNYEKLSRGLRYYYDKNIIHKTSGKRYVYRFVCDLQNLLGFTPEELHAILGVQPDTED
To be noted: protein: recombinant; tags: N-terminal GST; dsDNA, one strand shown. The method in brief:
as §1

Experiment [14] concerns the target T9, SPDEF (Homo sapiens, UniProt O95238 1-335).
T9 sequence: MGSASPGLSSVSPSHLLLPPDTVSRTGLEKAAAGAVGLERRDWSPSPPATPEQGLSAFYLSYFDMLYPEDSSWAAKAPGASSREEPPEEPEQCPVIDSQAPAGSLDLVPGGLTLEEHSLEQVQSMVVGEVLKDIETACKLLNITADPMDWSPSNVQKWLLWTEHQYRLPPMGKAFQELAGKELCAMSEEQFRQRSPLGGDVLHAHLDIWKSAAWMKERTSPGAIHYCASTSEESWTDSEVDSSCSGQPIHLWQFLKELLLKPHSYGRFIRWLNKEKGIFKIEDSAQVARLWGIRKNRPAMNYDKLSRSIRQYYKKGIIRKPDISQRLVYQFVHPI
The following applies: protein: recombinant; tags: N-terminal GST; dsDNA, one strand shown. Put shortly: as §1

Experiment [15] has as its target T10, ETV7 (Homo sapiens, UniProt Q9Y603 1-341).
T10 sequence: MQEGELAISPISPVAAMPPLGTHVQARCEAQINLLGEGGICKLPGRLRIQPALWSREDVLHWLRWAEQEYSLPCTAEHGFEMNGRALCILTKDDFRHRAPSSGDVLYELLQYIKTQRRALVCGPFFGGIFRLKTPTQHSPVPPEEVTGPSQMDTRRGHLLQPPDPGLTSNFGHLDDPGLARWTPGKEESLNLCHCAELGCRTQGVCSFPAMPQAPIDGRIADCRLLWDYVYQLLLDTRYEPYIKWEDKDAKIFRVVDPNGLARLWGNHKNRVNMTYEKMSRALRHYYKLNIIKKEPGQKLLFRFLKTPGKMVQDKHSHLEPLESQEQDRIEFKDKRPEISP
To be noted: protein: recombinant; tags: N-terminal GST; dsDNA, one strand shown. Put shortly:
as §1

Experiment [16] concerns the target T11, ELF5 (Homo sapiens, UniProt Q9UKW6-2 1-255).
T11 sequence: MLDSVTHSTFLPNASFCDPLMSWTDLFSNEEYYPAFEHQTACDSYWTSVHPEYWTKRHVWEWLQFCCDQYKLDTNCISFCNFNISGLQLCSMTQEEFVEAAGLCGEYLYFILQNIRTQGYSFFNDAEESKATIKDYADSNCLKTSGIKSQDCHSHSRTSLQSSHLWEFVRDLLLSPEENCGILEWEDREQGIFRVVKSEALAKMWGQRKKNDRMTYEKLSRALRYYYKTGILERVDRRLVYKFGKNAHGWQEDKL
The following applies: protein: recombinant; tags: N-terminal GST; dsDNA, one strand shown. Put shortly:
as §1

Experiment [17] concerns the target T12, ETV3 (Homo sapiens, UniProt P41162-2 1-143).
T12 sequence: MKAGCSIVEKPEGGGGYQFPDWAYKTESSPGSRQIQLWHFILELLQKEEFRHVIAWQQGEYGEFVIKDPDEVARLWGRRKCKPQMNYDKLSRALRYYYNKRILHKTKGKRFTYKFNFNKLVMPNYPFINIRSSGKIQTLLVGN
The following applies: protein: recombinant; tags: N-terminal GST; dsDNA, one strand shown. Put shortly: as §1

Experiment [18] deals with ETV6 (Homo sapiens, UniProt P41212 1-452). The following applies: protein: recombinant; tags: N-terminal GST; dsDNA, one strand shown. The method in brief:
as §1

Chain of ETV5 (P41161 whole entry): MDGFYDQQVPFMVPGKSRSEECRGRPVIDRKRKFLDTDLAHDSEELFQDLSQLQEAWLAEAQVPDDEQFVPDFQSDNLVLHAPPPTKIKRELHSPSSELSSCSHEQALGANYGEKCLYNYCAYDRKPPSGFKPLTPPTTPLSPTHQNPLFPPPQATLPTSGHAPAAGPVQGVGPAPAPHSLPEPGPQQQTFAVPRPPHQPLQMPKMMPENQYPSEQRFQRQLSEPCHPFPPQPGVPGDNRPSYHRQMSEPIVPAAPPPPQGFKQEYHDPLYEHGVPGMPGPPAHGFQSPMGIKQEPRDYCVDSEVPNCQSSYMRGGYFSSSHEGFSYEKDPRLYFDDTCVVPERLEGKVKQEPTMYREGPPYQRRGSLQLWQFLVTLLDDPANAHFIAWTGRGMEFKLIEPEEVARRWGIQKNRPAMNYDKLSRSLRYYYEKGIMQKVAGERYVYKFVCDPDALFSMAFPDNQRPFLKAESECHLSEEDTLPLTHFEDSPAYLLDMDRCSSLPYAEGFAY
Chain of ELF4 (Q99607 whole entry): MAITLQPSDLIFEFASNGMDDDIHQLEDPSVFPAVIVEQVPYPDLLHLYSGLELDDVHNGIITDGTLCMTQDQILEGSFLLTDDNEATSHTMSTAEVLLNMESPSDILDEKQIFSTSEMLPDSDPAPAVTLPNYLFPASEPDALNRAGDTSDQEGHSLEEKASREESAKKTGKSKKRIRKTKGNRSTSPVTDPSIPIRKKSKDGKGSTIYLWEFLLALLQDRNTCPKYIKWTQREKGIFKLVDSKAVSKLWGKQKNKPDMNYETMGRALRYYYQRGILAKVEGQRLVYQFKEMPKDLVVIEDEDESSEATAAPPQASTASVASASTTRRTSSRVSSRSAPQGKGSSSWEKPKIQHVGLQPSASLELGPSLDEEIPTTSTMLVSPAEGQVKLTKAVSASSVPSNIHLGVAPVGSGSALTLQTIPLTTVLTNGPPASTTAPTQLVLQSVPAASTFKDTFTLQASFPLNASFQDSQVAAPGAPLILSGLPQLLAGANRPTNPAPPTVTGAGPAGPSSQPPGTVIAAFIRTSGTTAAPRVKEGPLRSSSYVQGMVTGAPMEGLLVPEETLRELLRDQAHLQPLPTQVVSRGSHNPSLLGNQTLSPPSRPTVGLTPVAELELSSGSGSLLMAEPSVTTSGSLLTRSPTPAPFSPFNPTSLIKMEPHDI
Chain of CRX (O43186 whole entry): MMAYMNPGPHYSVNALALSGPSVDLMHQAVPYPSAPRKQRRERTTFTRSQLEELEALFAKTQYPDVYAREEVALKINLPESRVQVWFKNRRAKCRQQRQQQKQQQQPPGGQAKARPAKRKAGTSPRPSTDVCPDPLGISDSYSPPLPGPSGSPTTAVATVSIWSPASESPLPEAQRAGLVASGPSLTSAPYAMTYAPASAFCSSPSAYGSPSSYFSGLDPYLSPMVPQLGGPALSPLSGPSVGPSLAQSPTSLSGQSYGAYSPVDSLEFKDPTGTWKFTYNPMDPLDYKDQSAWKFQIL
Chain of HSF1 (Q00613 whole entry): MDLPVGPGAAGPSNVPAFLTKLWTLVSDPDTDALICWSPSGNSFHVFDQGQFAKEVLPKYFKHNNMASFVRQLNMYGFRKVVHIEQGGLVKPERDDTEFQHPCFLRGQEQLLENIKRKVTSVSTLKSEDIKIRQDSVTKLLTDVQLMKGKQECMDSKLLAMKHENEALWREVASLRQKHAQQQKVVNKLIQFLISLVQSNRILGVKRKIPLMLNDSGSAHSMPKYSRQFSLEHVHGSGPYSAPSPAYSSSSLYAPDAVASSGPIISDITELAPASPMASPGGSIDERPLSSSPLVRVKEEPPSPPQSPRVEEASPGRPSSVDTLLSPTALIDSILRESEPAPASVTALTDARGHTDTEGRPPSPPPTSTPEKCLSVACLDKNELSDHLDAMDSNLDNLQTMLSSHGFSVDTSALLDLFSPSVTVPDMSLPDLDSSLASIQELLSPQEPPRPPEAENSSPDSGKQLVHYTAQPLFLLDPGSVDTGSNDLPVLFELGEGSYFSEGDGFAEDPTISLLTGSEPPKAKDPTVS
Chain of ETV6 (P41212 whole entry): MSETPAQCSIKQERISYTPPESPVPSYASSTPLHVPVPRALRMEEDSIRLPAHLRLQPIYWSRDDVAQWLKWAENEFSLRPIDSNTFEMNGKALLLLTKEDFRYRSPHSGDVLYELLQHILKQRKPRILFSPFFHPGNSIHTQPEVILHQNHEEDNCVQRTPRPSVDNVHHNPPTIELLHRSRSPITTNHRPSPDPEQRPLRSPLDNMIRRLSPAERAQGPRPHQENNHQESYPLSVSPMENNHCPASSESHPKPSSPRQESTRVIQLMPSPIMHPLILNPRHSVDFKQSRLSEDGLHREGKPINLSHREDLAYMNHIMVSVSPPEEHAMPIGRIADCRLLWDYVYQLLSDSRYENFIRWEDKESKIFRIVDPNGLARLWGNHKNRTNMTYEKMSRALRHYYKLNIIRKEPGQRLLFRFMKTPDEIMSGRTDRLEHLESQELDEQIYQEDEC
Chain of ETV1 (P50549 whole entry): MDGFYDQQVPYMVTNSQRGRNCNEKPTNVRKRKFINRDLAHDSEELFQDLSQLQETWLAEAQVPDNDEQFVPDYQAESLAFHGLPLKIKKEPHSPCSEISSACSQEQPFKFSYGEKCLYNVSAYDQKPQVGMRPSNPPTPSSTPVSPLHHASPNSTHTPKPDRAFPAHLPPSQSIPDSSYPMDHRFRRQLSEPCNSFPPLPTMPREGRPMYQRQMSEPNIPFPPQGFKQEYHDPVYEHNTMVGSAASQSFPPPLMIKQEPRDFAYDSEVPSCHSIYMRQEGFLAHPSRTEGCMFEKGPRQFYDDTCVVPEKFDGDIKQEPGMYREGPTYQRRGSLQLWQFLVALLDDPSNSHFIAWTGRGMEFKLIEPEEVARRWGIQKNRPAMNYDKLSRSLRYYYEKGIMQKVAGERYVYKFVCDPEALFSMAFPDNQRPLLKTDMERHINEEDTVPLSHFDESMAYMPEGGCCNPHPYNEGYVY

As to AGCTCT, the binding signal in [1] is 1.19 fold enrichment (6-mer frequency, TF over GST control); in [2], 1.15 fold enrichment (6-mer frequency, TF over GST control); in experiment [3] it was 1.25 fold enrichment (6-mer frequency, TF over GST control); in experiment [4], 1.24 fold enrichment (6-mer frequency, TF over GST control); in [5], 1.21 fold enrichment (6-mer frequency, TF over GST control); in experiment [6], 1.22 fold enrichment (6-mer frequency, TF over GST control). Also, the binding signal in [7] is 1.14 fold enrichment (6-mer frequency, TF over GST control); in experiment [8], 1.21 fold enrichment (6-mer frequency, TF over GST control); in experiment [9], 1.41 fold enrichment (6-mer frequency, TF over GST control); in experiment [10], 1.25 fold enrichment (6-mer frequency, TF over GST control); in experiment [11], 1.16 fold enrichment (6-mer frequency, TF over GST control); in experiment [12], 1.34 fold enrichment (6-mer frequency, TF over GST control). Also, the binding signal in experiment [13] is 1.16 fold enrichment (6-mer frequency, TF over GST control); in [14], 1.03 fold enrichment (6-mer frequency, TF over GST control); in experiment [15], 1.17 fold enrichment (6-mer frequency, TF over GST control); in experiment [16], 1.12 fold enrichment (6-mer frequency, TF over GST control); in [17], 1.21 fold enrichment (6-mer frequency, TF over GST control); in experiment [18], 1.17 fold enrichment (6-mer frequency, TF over GST control).

(Values after paper PMC7862700, “An all-to-all approach to the identification of sequence-specific readers for epigenetic DNA modifications on cytosine”.)
